# Experimental data as given in the supplement of paper PMC10849652.
# Targets with a hit are over-represented here; the source holds about 8,800 in all. About 0.5% of all pairs of compound and target were hits. A number with no mark means an inactive call.
# Experiments:
# Test in all cases: log2 fold change, soluble protein after heating vs DMSO (PISA); higher = thermal stabilisation; K562 lysate, 10 uM; active = over 0.2 and 3.5 SD of the protein, either way, in both replicates (recomputed)
# lapatinib = compound: CS(=O)(=O)CCNCc1ccc(-c2ccc3ncnc(Nc4ccc(OCc5cccc(F)c5)c(Cl)c4)c3c2)o1 [lapatinib]
# How it was run: (§1)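 Values give the log-two fold change in thermal stability against solvent controls, from duplicates. Crude K562 extract at 1 mg/mL protein, made by dounce homogenisation in PBS pH 7.4 with 1 mM MgCl2, was treated with 10 μM compound for 30 min. After 3 min heating across 48°C-58°C, aliquots were pooled, adjusted to 0.5% NP-40 at 4°C and centrifuged at 21,000xg for 90 min. The supernatant was measured by TMTpro 16plex LC-MS/MS with channel sums equalised.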
# pictilisib = compound: CS(=O)(=O)N1CCN(Cc2cc3nc(-c4cccc5[nH]ncc45)nc(N4CCOCC4)c3s2)CC1 [pictilisib]
# How it was run: as §1
# crizotinib = compound: C[C@@H](Oc1cc(-c2cnn(C3CCNCC3)c2)cnc1N)c1c(Cl)ccc(F)c1Cl [crizotinib]
# How it was run: as §1
# [1] = compound: C[C@H](C1=CC=C(C=C1)C(=O)NC2=C3C=CNC3=NC=C2)N
# How it was run: as §1
# duvelisib = compound: C[C@H](Nc1ncnc2nc[nH]c12)c1cc2cccc(Cl)c2c(=O)n1-c1ccccc1 [duvelisib]
# How it was run: as §1
# gandotinib = compound: Cc1cc(Nc2cc(CN3CCOCC3)c3nc(C)c(Cc4ccc(Cl)cc4F)n3n2)n[nH]1 [gandotinib]
# How it was run: as §1
# tozasertib = compound: Cc1cc(Nc2cc(N3CCN(C)CC3)nc(Sc3ccc(NC(=O)C4CC4)cc3)n2)n[nH]1 [tozasertib]
# How it was run: as §1
# doramapimod = compound: Cc1ccc(-n2nc(C(C)(C)C)cc2NC(=O)Nc2ccc(OCCN3CCOCC3)c3ccccc23)cc1 [doramapimod]
# How it was run: as §1
# bafetinib = compound: Cc1ccc(NC(=O)c2ccc(CN3CC[C@H](N(C)C)C3)c(C(F)(F)F)c2)cc1Nc1nccc(-c2cncnc2)n1 [bafetinib]
# How it was run: as §1
# [2] = compound: Cc1cccc(CC(=O)N2CCc3c2ccc(-c2cn(C)c4ncnc(N)c24)c3F)n1
# How it was run: as §1
# Chain of UniProt O15111 (O15111 whole entry, looked up): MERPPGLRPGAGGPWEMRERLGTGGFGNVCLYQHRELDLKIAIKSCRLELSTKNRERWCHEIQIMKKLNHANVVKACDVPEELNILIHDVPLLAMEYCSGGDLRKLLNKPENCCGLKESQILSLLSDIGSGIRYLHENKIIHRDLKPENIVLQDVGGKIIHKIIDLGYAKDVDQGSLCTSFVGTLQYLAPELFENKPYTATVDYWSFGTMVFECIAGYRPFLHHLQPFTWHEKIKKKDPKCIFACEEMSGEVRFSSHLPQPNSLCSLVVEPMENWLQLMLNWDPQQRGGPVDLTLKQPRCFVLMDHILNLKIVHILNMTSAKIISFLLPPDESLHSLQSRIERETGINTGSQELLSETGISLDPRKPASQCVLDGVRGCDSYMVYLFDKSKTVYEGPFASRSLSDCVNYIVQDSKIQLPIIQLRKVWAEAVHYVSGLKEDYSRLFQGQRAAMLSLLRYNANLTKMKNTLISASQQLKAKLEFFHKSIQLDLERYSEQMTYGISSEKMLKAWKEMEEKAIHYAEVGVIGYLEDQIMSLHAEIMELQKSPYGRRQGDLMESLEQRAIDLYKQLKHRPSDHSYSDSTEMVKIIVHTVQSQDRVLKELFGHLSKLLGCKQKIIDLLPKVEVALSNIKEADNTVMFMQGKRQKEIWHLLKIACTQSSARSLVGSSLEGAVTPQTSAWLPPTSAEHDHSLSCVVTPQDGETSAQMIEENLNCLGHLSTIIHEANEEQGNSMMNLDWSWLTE
# Chain of UniProt O95715 (O95715 whole entry, looked up): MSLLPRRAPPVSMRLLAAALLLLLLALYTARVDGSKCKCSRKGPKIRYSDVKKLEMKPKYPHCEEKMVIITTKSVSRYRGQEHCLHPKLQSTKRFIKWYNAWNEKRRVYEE
# Chain of UniProt P04080 (P04080 whole entry, looked up): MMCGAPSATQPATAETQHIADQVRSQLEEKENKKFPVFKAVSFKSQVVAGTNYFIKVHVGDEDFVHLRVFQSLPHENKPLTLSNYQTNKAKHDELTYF
# Chain of UniProt Q13217 (Q13217 whole entry, looked up): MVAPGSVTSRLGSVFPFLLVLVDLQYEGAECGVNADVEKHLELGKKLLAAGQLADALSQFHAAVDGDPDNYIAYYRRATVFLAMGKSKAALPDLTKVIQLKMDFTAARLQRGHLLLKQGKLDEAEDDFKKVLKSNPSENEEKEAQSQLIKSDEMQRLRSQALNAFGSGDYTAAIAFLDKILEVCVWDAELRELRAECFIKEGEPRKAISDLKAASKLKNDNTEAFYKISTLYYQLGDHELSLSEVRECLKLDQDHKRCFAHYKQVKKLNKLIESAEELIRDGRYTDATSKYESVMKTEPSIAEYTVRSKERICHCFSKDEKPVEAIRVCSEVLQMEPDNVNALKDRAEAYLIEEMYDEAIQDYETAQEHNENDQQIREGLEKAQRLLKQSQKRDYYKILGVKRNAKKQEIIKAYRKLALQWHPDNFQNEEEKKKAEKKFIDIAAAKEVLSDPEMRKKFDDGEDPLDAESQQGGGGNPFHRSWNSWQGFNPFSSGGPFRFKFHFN
# Chain of UniProt Q6ZPD9 (Q6ZPD9 whole entry, looked up): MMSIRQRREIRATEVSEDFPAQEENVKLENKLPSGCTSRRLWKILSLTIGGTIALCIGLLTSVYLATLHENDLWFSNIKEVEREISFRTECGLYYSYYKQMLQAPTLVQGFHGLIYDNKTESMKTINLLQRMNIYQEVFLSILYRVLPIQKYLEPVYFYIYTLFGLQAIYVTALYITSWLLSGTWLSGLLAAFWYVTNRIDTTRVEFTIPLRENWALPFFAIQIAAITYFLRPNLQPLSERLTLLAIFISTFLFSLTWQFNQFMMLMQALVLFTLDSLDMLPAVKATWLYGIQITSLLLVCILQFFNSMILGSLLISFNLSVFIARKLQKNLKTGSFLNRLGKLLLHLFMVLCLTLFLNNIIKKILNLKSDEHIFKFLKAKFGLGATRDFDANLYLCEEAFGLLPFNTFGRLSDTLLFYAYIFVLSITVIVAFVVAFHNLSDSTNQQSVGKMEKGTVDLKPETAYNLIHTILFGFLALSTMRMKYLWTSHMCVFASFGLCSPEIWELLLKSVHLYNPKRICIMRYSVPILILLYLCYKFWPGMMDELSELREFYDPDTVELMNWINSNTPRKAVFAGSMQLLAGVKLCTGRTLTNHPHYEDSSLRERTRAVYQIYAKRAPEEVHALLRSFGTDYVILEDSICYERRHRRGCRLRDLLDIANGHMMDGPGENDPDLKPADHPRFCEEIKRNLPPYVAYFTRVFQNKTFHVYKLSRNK
# Chain of UniProt Q8IWV2 (Q8IWV2 whole entry, looked up): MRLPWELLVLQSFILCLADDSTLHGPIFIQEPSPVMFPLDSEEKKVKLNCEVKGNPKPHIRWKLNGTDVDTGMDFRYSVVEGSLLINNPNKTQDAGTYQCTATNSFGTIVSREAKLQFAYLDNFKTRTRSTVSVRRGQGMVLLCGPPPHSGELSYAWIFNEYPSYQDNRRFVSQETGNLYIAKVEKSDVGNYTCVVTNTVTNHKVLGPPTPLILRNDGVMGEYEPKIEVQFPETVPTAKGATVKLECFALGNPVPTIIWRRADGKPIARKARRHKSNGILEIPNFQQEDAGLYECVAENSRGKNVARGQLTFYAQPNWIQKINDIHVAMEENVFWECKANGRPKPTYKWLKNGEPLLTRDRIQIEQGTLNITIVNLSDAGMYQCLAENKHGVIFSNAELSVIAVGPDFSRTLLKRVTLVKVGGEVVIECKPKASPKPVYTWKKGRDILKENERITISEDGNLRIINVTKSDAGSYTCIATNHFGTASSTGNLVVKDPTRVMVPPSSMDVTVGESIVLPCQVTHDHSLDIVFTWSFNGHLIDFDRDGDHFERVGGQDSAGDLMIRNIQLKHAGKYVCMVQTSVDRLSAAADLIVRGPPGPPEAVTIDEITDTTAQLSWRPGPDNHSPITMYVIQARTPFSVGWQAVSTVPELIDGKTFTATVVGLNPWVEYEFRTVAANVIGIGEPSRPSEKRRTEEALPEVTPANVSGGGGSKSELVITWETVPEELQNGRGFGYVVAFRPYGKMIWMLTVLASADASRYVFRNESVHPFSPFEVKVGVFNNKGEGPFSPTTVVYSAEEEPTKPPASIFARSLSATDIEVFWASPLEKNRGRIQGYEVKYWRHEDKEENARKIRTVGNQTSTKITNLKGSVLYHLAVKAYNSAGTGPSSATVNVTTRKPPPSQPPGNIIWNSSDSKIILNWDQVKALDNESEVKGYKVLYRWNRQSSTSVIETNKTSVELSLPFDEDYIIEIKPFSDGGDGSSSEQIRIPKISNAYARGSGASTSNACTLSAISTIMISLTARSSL
# Chain of UniProt Q9Y600 (Q9Y600 whole entry, looked up): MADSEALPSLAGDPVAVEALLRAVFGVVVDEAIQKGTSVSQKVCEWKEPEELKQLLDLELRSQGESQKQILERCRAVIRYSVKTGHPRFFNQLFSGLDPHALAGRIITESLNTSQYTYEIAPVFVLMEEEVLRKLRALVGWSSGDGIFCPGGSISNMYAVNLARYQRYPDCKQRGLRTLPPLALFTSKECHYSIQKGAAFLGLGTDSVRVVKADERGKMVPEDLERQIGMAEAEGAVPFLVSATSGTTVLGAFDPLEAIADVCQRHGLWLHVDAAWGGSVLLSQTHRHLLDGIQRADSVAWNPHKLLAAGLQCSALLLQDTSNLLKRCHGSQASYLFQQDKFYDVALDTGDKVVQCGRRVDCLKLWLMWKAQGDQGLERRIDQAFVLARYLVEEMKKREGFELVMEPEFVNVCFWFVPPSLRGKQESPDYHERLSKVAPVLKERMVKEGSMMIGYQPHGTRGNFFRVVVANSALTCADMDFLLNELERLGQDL
# Chain of UniProt Q96SQ9 (Q96SQ9 whole entry, looked up): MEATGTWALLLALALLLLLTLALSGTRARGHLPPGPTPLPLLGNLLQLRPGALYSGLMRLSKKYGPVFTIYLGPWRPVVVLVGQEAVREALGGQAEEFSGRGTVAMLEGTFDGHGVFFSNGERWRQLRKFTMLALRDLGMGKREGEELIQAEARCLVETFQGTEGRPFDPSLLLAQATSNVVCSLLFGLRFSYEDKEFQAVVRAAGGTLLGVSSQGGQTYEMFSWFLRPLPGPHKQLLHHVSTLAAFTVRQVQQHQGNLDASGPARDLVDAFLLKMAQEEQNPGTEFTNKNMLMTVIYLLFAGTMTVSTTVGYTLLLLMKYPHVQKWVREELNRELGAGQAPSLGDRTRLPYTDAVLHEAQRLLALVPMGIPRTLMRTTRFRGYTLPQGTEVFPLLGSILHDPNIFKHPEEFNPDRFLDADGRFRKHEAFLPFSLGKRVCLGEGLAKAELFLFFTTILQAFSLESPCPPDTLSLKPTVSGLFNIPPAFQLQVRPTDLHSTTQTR
# Chain of UniProt O15247 (O15247 whole entry, looked up): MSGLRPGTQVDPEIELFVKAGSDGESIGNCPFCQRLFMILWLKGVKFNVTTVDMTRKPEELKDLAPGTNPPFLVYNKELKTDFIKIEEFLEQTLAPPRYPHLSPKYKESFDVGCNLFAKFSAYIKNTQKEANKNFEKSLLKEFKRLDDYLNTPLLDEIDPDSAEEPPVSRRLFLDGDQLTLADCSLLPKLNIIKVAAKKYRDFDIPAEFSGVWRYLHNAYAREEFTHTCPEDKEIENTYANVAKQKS
# Chain of UniProt Q9P003 (Q9P003 whole entry, looked up): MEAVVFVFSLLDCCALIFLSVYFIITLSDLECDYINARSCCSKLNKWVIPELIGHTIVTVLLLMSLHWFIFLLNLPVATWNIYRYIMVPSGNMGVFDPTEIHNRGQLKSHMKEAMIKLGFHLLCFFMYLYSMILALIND
# Chain of UniProt Q16527 (Q16527 whole entry, looked up): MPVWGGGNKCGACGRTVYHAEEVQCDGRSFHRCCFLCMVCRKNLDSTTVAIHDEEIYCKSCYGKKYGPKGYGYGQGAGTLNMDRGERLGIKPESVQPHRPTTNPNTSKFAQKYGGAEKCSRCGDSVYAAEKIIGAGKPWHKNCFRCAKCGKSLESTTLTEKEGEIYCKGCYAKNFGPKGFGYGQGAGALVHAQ
# Chain of UniProt P24311 (P24311 whole entry, looked up): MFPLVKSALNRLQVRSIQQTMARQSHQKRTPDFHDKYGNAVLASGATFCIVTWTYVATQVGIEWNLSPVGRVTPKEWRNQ
Target,log2 fold change (lapatinib),log2 fold change (pictilisib),log2 fold change (crizotinib),log2 fold change [1],log2 fold change (duvelisib),log2 fold change (gandotinib),log2 fold change (tozasertib),log2 fold change (doramapimod),log2 fold change (bafetinib),log2 fold change [2]
DIAPH3 (UniProt Q9NSV4),0.068,0.005,0.003,0.039,-0.043,-0.102,-0.017,0.036,-0.075,0.135
DPY19L3 (UniProt Q6ZPD9),-0.077,-0.268,-0.107,,,,0.057,-0.081,-0.113,
DHRS13 (UniProt Q6UX07),0.048,-0.052,-0.048,,0.185,,,0.087,-0.113,
DAZAP1 (UniProt Q96EP5),0.017,-0.043,0.073,0.035,0.015,0,0.064,0.003,0.243,-0.04
CNTN4 (UniProt Q8IWV2),-0.052,-0.066,-0.268,-0.432,,0.545,-0.182,-0.067,-0.145,0.484
DENND4A isoform 2 (UniProt Q7Z401),-0.034,0.001,-0.038,-0.206,-0.067,0.045,-0.027,-0.009,-0.064,0.203
DNAH5 (UniProt Q8TE73),0.043,-0.005,,-0.422 (active),-0.051,0.181,,,-0.047,0.175
CNIH4 (UniProt Q9P003),0.005,-0.139,-0.055,,0.092,,-0.06,-0.082,-0.248,
CLP1 (UniProt Q92989),-0.003,,-0.041,-0.12,-0.056,0.008,0.004,0.032,0.01,0.047
DDX4 (UniProt Q9NQI0),-0.045,0.035,,-0.481 (active),0.02,0.132,0.078,,-0.167,0.174
CHUK (UniProt O15111),0.001,-0.031,-0.067,0.112,0.036,-0.067,0.024,0.008,-0.001,-0.048
CLCN3 (UniProt P51790),0.004,,0.014,-0.09,-0.017,-0.106,-0.008,0.033,-0.004,0.13
CLIC2 (UniProt O15247),-0.057,,-0.002,-0.037,-0.039,-0.015,-0.016,-0.022,-0.009,0.005
DNAJC3 (UniProt Q13217),0.01,-0.015,0.047,0.001,0.046,0.012,0.014,-0.064,-0.002,-0.014
DLGAP5 (UniProt Q15398),0.02,0,-0.016,-0.029,-0.005,0.049,-0.014,0.001,-0.008,0.04
CSTB (UniProt P04080),0.05,0.003,-0.059,-0.235,0.025,0.147,-0.01,0.107,0.012,0.104
CXCL14 (UniProt O95715),,-0.083,,,,,-0.021,,-0.649,
CYP2S1 isoform 2 (UniProt Q96SQ9),0.316,,0.023,,-0.075,,-0.023,-0.057,,
CSRP2 (UniProt Q16527),,-0.063,-0.157,-0.018,,-0.068,0.118,0.051,0.072,0.052
CSAD isoform 3 (UniProt Q9Y600),,-0.123,-0.123,,,,,0.035,0.046,
COX7B (UniProt P24311),-0.002,,0.058,0.025,0.005,0.01,0.035,0.035,,0.099
CLASP1 (UniProt Q7Z460),0,,-0.051,-0.09,-0.003,0.188,0.004,0.03,-0.042,0.185
"CLUH, A0A494C0R8",-0.052,,-0.019,0.557 (active),0.154,-0.108,-0.025,-0.026,-0.091,-0.14
